According to PubChem BioAssay:
The source made the active and inactive calls.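 The calls were made as follows, unless noted: active = fluorescence slope after compound addition differing from the mean of all screened samples at 99.7% confidence, in either direction; inactive = the rest.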

What was measured:
[1] = inhibitors of TNFa-induced NFkB p65 translocation, primary screen, imaging, HUVEC, MLSMR starter and 10KST1 sets (AID 438;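 active = inhibition above 20% together with a positive visual image hit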;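 also: compound added about 3h40 before a 20 min TNFalpha stimulation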;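 as to inhibition: signal is the nuclear over cytoplasmic p65 intensity ratio per well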); conditions: HUVEC TNFa-induced p65 nuclear translocation; cell count: measured here: nuclei count (cytotoxicity indicator), at 2.08 µM; inhibition: at 2 µM, stronger effect = higher value, 0% TNFa-plus-vehicle, 100% no-TNFa wells
[2] = inhibitors of mutant huntingtin aggregation, primary screen, imaging, exon1htt(103Q)mCFP cells, high-content imaging (AID 483;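 active = visual image review flags a hit and inhibition of aggregation exceeds 20%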;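 also: compound exposure lasted 3 days before fixation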;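 as to nuclei count: percent of the per-plate median nuclei count of sample wells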); conditions: exon1htt(103Q)mCFP cell line, aggregate imaging, at 2 µM; inhibition of aggregation: stronger effect = higher value; nuclei count: measured here: cell count, toxicity
[3] = inhibitors of E-selectin induction by TNFa, primary screen, imaging, HUVEC, immunofluorescence, MLSMR starter and 10KST1 sets (AID 487;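 active = visually confirmed hit in the image check and inhibition above 20%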;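 as to inhibition: signal is fraction of cell area covered by stained E-selectin grains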;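 as to nuclei count: 100% = median nuclei count of all wells on the same plate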); conditions: HUVEC TNFalpha-induced E-selectin immunofluorescence imaging, at 2 µM; inhibition: stronger effect = higher value; nuclei count: measured here: cell number, toxicity
[4] = biological target: Voltage-gated potassium channel subunit beta-2 (Rattus norvegicus) (UniProt P62483); test: KvBeta enzyme negative modulators, primary screen, biochemical, NADPH fluorescence (AID 622;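 active = fluorescence slope higher than the sample average by over 3 SD, cut at about -0.22 in these data, passing the limit was not always enough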;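 also: slope of raw intensity against log time taken from 70 to 1610 s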); conditions: recombinant KvBeta, 4-cyanobenzaldehyde reduction, at 10 µM, stronger effect = higher value
Sequence of Voltage-gated potassium channel subunit beta-2 (Rattus norvegicus) (P62483 whole entry, looked up): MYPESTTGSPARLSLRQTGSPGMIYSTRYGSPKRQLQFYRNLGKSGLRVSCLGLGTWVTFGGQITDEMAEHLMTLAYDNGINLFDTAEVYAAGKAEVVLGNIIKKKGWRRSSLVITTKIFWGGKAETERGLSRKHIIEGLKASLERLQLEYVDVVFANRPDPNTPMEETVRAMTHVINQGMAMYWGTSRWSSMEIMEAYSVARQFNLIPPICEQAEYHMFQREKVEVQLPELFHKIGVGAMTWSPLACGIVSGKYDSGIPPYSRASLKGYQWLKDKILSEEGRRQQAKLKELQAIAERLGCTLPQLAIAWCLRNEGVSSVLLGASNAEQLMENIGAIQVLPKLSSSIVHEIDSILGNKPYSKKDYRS

[5] = biological target: Voltage-gated potassium channel subunit beta-2 (Rattus norvegicus) (UniProt P62483); test: KvBeta positive modulators, primary screen, biochemical, NADPH fluorescence (AID 623;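 active = NADPH fluorescence slope more negative than the mean of all samples by about 3 SD, 99.7% confidence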;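 also: fluorescence intensity change per second fitted from 20 to 320 s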); conditions: Recombinant KvBeta, NADPH fluorescence decrease slope, 10 min; at 10 µM; stronger effect = lower value
[6] = biological target: Alpha-2C adrenergic receptor (Homo sapiens) (UniProt P18825); test: modulators of alpha2C/GIRK thallium flux, primary screen, cell-based, HEK293 alpha2C/GIRK1/2 (AID 624); conditions: thallium flux BTC fluorescence, at 10 µM, actives lie on both sides;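 also: slope of fluorescence ratio to pre-addition baseline per second over 15 to 24 s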
Sequence of Alpha-2C adrenergic receptor (Homo sapiens) (P18825 whole entry, looked up): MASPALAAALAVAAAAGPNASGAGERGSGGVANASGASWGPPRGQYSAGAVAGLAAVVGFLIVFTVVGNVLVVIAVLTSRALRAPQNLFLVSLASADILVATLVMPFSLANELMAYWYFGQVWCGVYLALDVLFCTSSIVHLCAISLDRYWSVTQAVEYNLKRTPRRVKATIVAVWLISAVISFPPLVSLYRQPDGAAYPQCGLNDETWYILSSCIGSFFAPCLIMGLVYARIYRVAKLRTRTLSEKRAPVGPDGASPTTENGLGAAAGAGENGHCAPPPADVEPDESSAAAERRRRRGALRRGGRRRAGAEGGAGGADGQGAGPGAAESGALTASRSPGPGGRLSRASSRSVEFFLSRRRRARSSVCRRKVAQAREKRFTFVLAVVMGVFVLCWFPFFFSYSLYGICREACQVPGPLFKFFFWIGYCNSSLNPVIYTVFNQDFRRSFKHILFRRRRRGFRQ

[7] = inhibitors of Sendai virus-induced IRF3 signaling, primary screen, TLR/RLR signaling modifier project, cell-based, Sendai virus stimulus, luciferase, 10K MLSCN set (AID 602276;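 active = inhibition at or above 50% at 10 µM; inactive = inhibition below 50%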;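 also: firefly luciferase from ISG56 promoter only with Renilla not read in this screen; 0% = Sendai virus plus DMSO and 100% = medium plus DMSO without virus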); conditions: HEK293 RL24 IRF3 luciferase reporter, at 10 µM, stronger effect = higher value
[8] = inhibitors of poly I:C-induced TLR3 signaling, primary screen, cell-based, poly I:C stimulus, luciferase, 10K MLSCN set (AID 602277;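 active = inhibition of the reporter signal at or above 50%; inactive = inhibition below 50%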); conditions: HEK293-TLR3 RL24 IRF3 luciferase reporter, at 10 µM, stronger effect = higher value

O=C(NCC1CCCO1)c1ccc(C(=O)NCC2CCCO2)cc1 (configuration not stated)
cell count [1]: 331 | inhibition [1]: 1.9% (inactive) | inhibition of aggregation [2]: -3.7% (inactive) | nuclei count [2]: 101% | inhibition [3]: 52.3% (inactive) | nuclei count [3]: 94.3% | fluorescence slope [4]: -0.332 (inactive) | NADPH fluorescence slope [5]: -3.2e-05 (inactive) | slope [6]: 0.00518 (inactive) | inhibition [7]: 1.79% (inactive) | inhibition [8]: 4.03% (inactive)

CCOC(=O)c1cc2c(=O)n3ccccc3nc2n(Cc2ccccc2)c1=N
cell count [1]: 913 | inhibition [1]: 11.3% (inactive) | inhibition of aggregation [2]: 19.9% (inactive) | nuclei count [2]: 102% | inhibition [3]: -109% (inactive) | nuclei count [3]: 117% | fluorescence slope [4]: -0.364 (inactive) | NADPH fluorescence slope [5]: -2.8e-05 (inactive) | slope [6]: 0.00332 (inactive) | inhibition [7]: 6.32% (inactive) | inhibition [8]: 33.2% (inactive)

CCc1ccc(N(CC(=O)NC2CCCC2)S(=O)(=O)c2c(C)noc2C)cc1
cell count [1]: 720 | inhibition [1]: -0.8% (inactive) | inhibition of aggregation [2]: -6% (inactive) | nuclei count [2]: 97.9% | inhibition [3]: -48.7% (inactive) | nuclei count [3]: 102% | fluorescence slope [4]: -0.569 (inactive) | NADPH fluorescence slope [5]: -4.6e-05 (inactive) | slope [6]: 0.00649 (inactive) | inhibition [7]: 4.77% (inactive) | inhibition [8]: 37.7% (inactive)

O=C(CCCCCn1c(=S)[nH]c2cc3c(cc2c1=O)OCO3)N1CCN(Cc2ccccc2)CC1
cell count [1]: 494 | inhibition [1]: 3% (inactive) | inhibition of aggregation [2]: -11.1% (inactive) | nuclei count [2]: 100% | inhibition [3]: -25.7% (inactive) | nuclei count [3]: 113% | fluorescence slope [4]: -0.476 (inactive) | NADPH fluorescence slope [5]: 1.3e-05 (inactive) | slope [6]: 0.00605 (inactive) | inhibition [7]: -5.45% (inactive) | inhibition [8]: 15.2% (inactive)

CCOC(=O)C1=C(C)N(C)C(=O)NC1c1ccccc1OC (configuration not stated)
cell count [1]: 692 | inhibition [1]: -11.4% (inactive) | inhibition of aggregation [2]: -20.9% (inactive) | nuclei count [2]: 92.6% | inhibition [3]: 50.2% (inactive) | nuclei count [3]: 93.2% | fluorescence slope [4]: -0.4 (inactive) | NADPH fluorescence slope [5]: -1.2e-05 (inactive) | slope [6]: 0.00553 (inactive) | inhibition [7]: 16.2% (inactive) | inhibition [8]: 33.7% (inactive)

CC(=O)Nc1ccc(S(=O)(=O)N2CCC(NC(C)=O)(c3cccc(F)c3)CC2)cc1
cell count [1]: 682 | inhibition [1]: -5.8% (inactive) | inhibition of aggregation [2]: -25.6% (inactive) | nuclei count [2]: 130% | inhibition [3]: -10.1% (inactive) | nuclei count [3]: 109% | fluorescence slope [4]: -0.494 (inactive) | NADPH fluorescence slope [5]: -4.3e-05 (inactive) | slope [6]: 0.0062 (inactive) | inhibition [7]: 8.44% (inactive) | inhibition [8]: 28.9% (inactive)

O=C(CSc1nnc(COc2ccc(Cl)cc2)o1)N1CCN(c2ccccc2)CC1
cell count [1]: 359 | inhibition [1]: -0.5% (inactive) | inhibition of aggregation [2]: -18.8% (inactive) | nuclei count [2]: 98.2% | inhibition [3]: -83.8% (inactive) | nuclei count [3]: 110% | fluorescence slope [4]: -0.501 (inactive) | NADPH fluorescence slope [5]: -3.2e-06 (inactive) | slope [6]: 0.00706 (inactive) | inhibition [7]: 5.53% (inactive) | inhibition [8]: -9% (inactive)
